High-throughput results: PubChem, National Center for Advancing Translational Sciences (NCATS)
HCV inh – qHTS Assay for Inhibitors of Hepatitis C Virus (HCV) | Huh7.5.1 HCVcc-Cre infection, luciferase reporter, 44 h | Potency, µM (highest dose often 41.8 µM), most hits filed as inhibitors | 340,000 compounds, 3.4% hits; active = well fitted inhibition curve with a large enough effect; inconclusive = small, poorly fitted or top-dose-only effect, or another doubt; inactive = no such curve, though single readings can be large or run the other way
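HCVcc-Cre virus at an moi near 0.5 was added right after compound to cells cultured 4 h from seeding (1,000 cells/well). Luciferase activity was determined 44 h later, 15 min after substrate addition at RT.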
VACV mCherry inh – qHTS for Stage-Specific Inhibitors of Vaccinia Orthopoxvirus: mCherry Reporter Primary qHTS. Vaccinia virus mCherry reporter infection, fluorescence. Potency, µM (doses to about 36.5 µM), hits mostly inhibitors. 310,000 compounds, 0.63% hits. AID 720579, 2013; calls by dose curve; tested in A549 cells; also: nearly all actives have a fitted effect of over 35% in size
HCMV antiviral – qHTS Assay for inhibitors of the human cytomegalovirus (HCMV); activity change, negative = inhibition, % at 57.5 µM; HFF cells, HCMV-luciferase reporter, 72 h; stronger effect = lower value; AID 1259415, 2018; 410,000 compounds, 4.5% hits; in the data active = activity change below about -60%; inconclusive = no clear call, values can overlap the other calls; inactive = above about -39%
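Steps: HFFs plated, 16 h 37C; compounds added; HCMV-luciferase added to MOI 1 PFU/cell; 72 h 37C; OneGlo reagent, 5 min room temperature; luminescence read, normalized to controls.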
Lassa entry inh – qHTS for Inhibitors of binding or entry into cells for Lassa Virus; 300,000 compounds, 1.2% hits; Potency, µM (top dose mostly 37.9 µM), usual class: inhibitors; Lassa virus pseudotype entry inhibition, cell reporter; calls by dose curve; tested in HEK293 cells; also: nearly all actives have a fitted effect of over 50% in size
MARV entry inh – qHTS for inhibitors of binding or entry into cells for Marburg Virus; Potency, µM (titrated, usually from 37.8 µM), hits mostly inhibitors; Marburg virus pseudotyped entry inhibition, cell reporter; 300,000 compounds, 1.8% hits; calls by dose curve; tested in HEK293 cells
Vaccinia Venus – qHTS for Stage-Specific Inhibitors of Vaccinia Orthopoxvirus: Venus Reporter Primary qHTS | Vaccinia virus Venus reporter expression, fluorescence | Potency, µM (top dose mostly 36.5 µM), most hits filed as inhibitors | 330,000 compounds, 0.46% hits | AID 720580, 2013; calls by dose curve; tested in A549 cells; also: nearly all actives have a fitted effect of over 30% in size
Of the large screens only hits and unclear results are named; the others gave an inactive call; ! = repeats disagree. Only some compounds are listed: those with a hit (about 7.8% of all), similar ones and a draw of the others.

Cc1ccc(NC(=O)c2ccc(S(=O)(=O)N3CC(C)CC(C)C3)cc2)cc1S(=O)(=O)N1CCOCC1 (stereo not given)	HCV inh 7.9µM, HCMV antiviral inconclusive (no result: VACV mCherry inh, Lassa entry inh, MARV entry inh, Vaccinia Venus)
O=C(Nc1ccc(F)cc1)c1cccc(N2C(=O)C3C4CCC(C4)C3C2=O)c1 (stereo not given)	HCMV antiviral inconclusive
COc1cc2nc(N(C)C)nc(N)c2cc1OC	HCV inh inconclusive, HCMV antiviral -94, MARV entry inh inconclusive (no result: VACV mCherry inh)
Cc1cc(C)cc(NC(=O)c2ccc(CN3CCc4ccccc4C3)cc2)c1	HCV inh inconclusive, VACV mCherry inh inconclusive, HCMV antiviral inconclusive, MARV entry inh inconclusive
CCOC(=O)c1c(NC(=O)Cc2cccs2)sc(C)c1C	HCV inh 35µM
O=C(NCc1cc(C(F)(F)F)ccc1Cl)c1cccc2c1C(=O)c1ccc(N3CCOCC3)cc1S2(=O)=O	Vaccinia Venus 10µM (no result: Lassa entry inh, MARV entry inh)
Cc1cc(C(=O)NC2CCCc3c2cnn3-c2ccc(C)c(C)c2)nc(C)n1 (stereo not given)	MARV entry inh inconclusive
Cc1ccc(NC(=O)Cc2noc3ccccc23)c(C)c1	none
CCCCOc1ccc(-c2cc(C(=O)NNC(=S)NCC)c3ccccc3n2)cc1	HCV inh 11µM, HCMV antiviral -93, Lassa entry inh inconclusive, MARV entry inh 1.5µM (no result: VACV mCherry inh, Vaccinia Venus)
COC(=O)[C@@H]1[C@@H](c2cccc(C(F)(F)F)c2)NC(=O)N(Cc2ccccc2)[C@@H]1C	none (no result: HCV inh, VACV mCherry inh, HCMV antiviral, Lassa entry inh, Vaccinia Venus)
Cc1ccc(Sc2cc(C)nc(-c3ccccn3)n2)cc1	HCV inh inconclusive, HCMV antiviral -76, Lassa entry inh inconclusive
Cc1cn2c(-c3ccc(Cl)cc3)nnc2s1	HCV inh 10µM (no result: Lassa entry inh, MARV entry inh)
COc1cc2cc(CN(CCc3ccccc3C)C(=S)NCCCN(C)C)c(=O)[nH]c2cc1OC	HCV inh inconclusive, Lassa entry inh inconclusive, MARV entry inh inconclusive
Cc1ccc(C)c(NC(=O)CSc2nnc(NC(=O)Nc3ccccc3)s2)c1	none (no result: HCV inh, MARV entry inh)
O=C(Nc1ccc2c(c1)CN(Cc1ccc(CO)o1)CC2)c1ccc(C(F)(F)F)cc1	HCV inh 11µM, VACV mCherry inh inconclusive, HCMV antiviral inconclusive, Lassa entry inh inconclusive, MARV entry inh inconclusive
Cc1ccc(NC(=O)C2CCCN(S(=O)(=O)c3cccc4cccnc34)C2)c(C)c1 (stereo not given)	Lassa entry inh inconclusive (no result: HCV inh)
Cn1c(N)c(C(=O)CSc2nn(-c3ccccc3)c(=S)s2)c(=O)n(C)c1=O	HCV inh 10µM, VACV mCherry inh inconclusive, HCMV antiviral inconclusive, Lassa entry inh inconclusive, MARV entry inh inconclusive
CCOC(=O)CN1C(=O)C2(CC(C)=C[C@@H](C)O2)c2c(Br)cccc21 (stereo not given in full)	Lassa entry inh inconclusive (no result: HCV inh, VACV mCherry inh, HCMV antiviral, Vaccinia Venus)
O=c1c2ccccc2oc2cc(C#CC3(O)CCCCC3)ccc12	HCV inh inconclusive, HCMV antiviral -80 (no result: Lassa entry inh, MARV entry inh)
CCn1c(=O)cc(OCC(=O)N2CCCC2)c2ccccc21	none (no result: Lassa entry inh, MARV entry inh)
COc1ccc(NC(=O)CSC2=Nc3ccccc3C3=NC(Cc4ccccc4)C(=O)N23)cc1 (stereo not given)	none (no result: HCV inh, MARV entry inh)
CCc1cc(SC#N)cc(CC)c1NC(=O)CCl	HCV inh inconclusive, HCMV antiviral -74, Lassa entry inh inconclusive
Cc1nn(CC(=O)NCc2cccs2)c(=O)c2nn(-c3ccccc3)c(C)c12	VACV mCherry inh inconclusive, HCMV antiviral -71
Cc1ccc(C2NC(c3ccc4c(c3)OCO4)=CC(c3cc(Br)ccc3O)N2)cc1 (stereo not given)	none (no result: HCV inh, HCMV antiviral, Lassa entry inh, MARV entry inh)
CC(C)c1ccc(C(=O)N/N=C/c2cccc(Cl)c2Cl)cc1	none
O=S(=O)(c1ccc(Cl)cc1)c1nc(-c2cccs2)oc1N1CCCCC1	MARV entry inh inconclusive (no result: HCV inh)
Cc1ccccc1NC(=O)CSc1n[nH]c(-c2ccccn2)n1	HCV inh inconclusive, VACV mCherry inh 6.31µM, Lassa entry inh inconclusive, MARV entry inh inconclusive
CCC1=NN(C(=O)c2ccccc2O)C(O)(c2ccccc2)C1 (stereo not given)	HCV inh inconclusive, HCMV antiviral -76 (no result: VACV mCherry inh, Lassa entry inh, MARV entry inh, Vaccinia Venus)
CC(=O)OC[C@H]1O[C@H](C/C=N/OCC[C@@H]2C=C[C@H](OC(C)=O)[C@@H](COC(C)=O)O2)C=C[C@@H]1OC(C)=O	none (no result: HCV inh, VACV mCherry inh, HCMV antiviral, Lassa entry inh, Vaccinia Venus)
O=C(Nc1ccc(F)cc1Cl)c1cnc(N2CCOCC2)c2ccccc12	none (no result: HCV inh, MARV entry inh)
CCN(CC)c1nc2ccccc2nc1C(=O)Nc1ccc(C(C)=O)cc1	Lassa entry inh inconclusive (no result: HCV inh, MARV entry inh)
Cc1nn(C)c(C)c1NC(=O)COc1ccc(Cl)cc1Br	HCV inh inconclusive, VACV mCherry inh inconclusive, HCMV antiviral -93.1, Lassa entry inh inconclusive, MARV entry inh inconclusive
N#Cc1ccc(NC(=O)C2Cc3ccccc3CN2S(=O)(=O)c2ccc(F)cc2)cc1 (stereo not given)	none (no result: HCV inh)
CC1(C)OC(=O)C2(Cc3cc([N+](=O)[O-])ccc3N3CCCCC32)C(=O)O1 (stereo not given)	none (no result: HCV inh, HCMV antiviral, Lassa entry inh, MARV entry inh)
COc1ccc(CCNC(=O)COc2ccc(S(=O)(=O)NC3CCCCC3)cc2Cl)cc1OC	HCV inh inconclusive, HCMV antiviral -62, MARV entry inh inconclusive
Cn1nc(CC(=O)Nc2ccc3c(c2)OCCO3)c2ccccc2c1=O	HCV inh 6.3µM, MARV entry inh inconclusive (no result: VACV mCherry inh)
O=C1CCC[C@@H]2[C@@H](Cc3ccccc3)[C@H](N3CCN(c4ccccc4)CC3)C[C@@H]3CCN1[C@@H]32	VACV mCherry inh inconclusive, HCMV antiviral -80, Vaccinia Venus inconclusive (no result: Lassa entry inh, MARV entry inh)
Cc1cc(C(=O)OCC(=O)N(C)c2ccccc2)ccc1[N+](=O)[O-]	HCMV antiviral -63
COCCNC(=O)Cn1nc(N2CCN(c3ccccc3OC)CC2)ccc1=O	none (no result: HCV inh, MARV entry inh)
COc1cc2nc3occc3c(OC)c2cc1OC	HCV inh inconclusive, HCMV antiviral -72, Lassa entry inh inconclusive
CCOC(=O)c1cc(-c2ccccc2)sc1NC(=O)C(C)OC(=O)c1cccc(S(=O)(=O)N(C)C)c1 (stereo not given)	HCV inh inconclusive
COc1ccc(Nc2nnc(-c3ccc(C)cc3)c3ccccc23)cc1C(=O)N1CCCCC1	HCV inh inconclusive, HCMV antiviral -73, Lassa entry inh inconclusive, MARV entry inh inconclusive, Vaccinia Venus inconclusive
CCC(=NCCc1ccccc1)c1c(O)n(C)c(=O)n(C)c1=O	HCV inh 8.9µM, HCMV antiviral inconclusive (no result: VACV mCherry inh, Lassa entry inh, MARV entry inh, Vaccinia Venus)
COc1ccc(CNC(=O)c2cc(S(=O)(=O)N3CCCCC3)ccc2Cl)cc1OC	HCV inh 11µM, HCMV antiviral -64, MARV entry inh inconclusive
